Measured values taken from PubChem BioAssay (EPA / NIEHS).
Several values for one entry are separate records, joined by “and”; a condition that tells them apart may be missing. Identical values can stand only once. Records with an inconclusive call do not appear. A structure can be active in one record and inactive in another. Activity calls are given as the source filed them. How the source made its calls: active means hit-call score of the fitted dose curve at least 0.9, where 1 is the maximum; inconclusive means response in the unintended direction; inactive means score below 0.9.

biological target: Cellular tumor antigen p53 (Homo sapiens) (UniProt P04637); test: TOX21_p53_BLA_p5_ratio: Tox21 HCT-116 p53 Agonism Beta-lactamase Assay, Ratio, Phase 5 (AID 2283599)
Description: TOX21_p53_BLA_p5 is a cell-based, single-readout assay that uses HCT116, a human intestinal cell line, […] in a 1536-well plate.TOX21_p53_BLA_p5_ratio is an assay readout measuring reporter gene via receptor activity and designed using inducible reporter (beta lactamase induction) detected with GAL4 b-lactamase reporter gene. The signal is derived from the ratio of cleaved (ch2) to uncleaved (ch1) reporter gene substrate used as the measure of target activity.Data from the assay component TOX21_p53_BLA_p5_ratio was analyzed into 1 assay endpoint. This assay endpoint, TOX21_p53_BLA_p5_ratio, was analyzed in the positive analysis fitting direction relative to DMSO as the negative control and baseline of activity. Using a type of inducible reporter, gain-of-signal activity can be used to understand changes in the reporter gene as they relate to the gene TP53. Furthermore, this assay endpoint can be referred to as a primary readout, because this assay has produced multiple assay endpoints and this ratio serves a reporter gene function to understand target activity. To generalize the intended target to other relatable targets, this assay endpoint is annotated to the DNA binding intended target family, where the subfamily is tumor suppressor.
Thawing Method: Place 14 mL of pre-warmed thaw medium into a 15 mL of conical tub. Remove the vial of cells to be thawed from liquid nitrogen and thaw rapidly by placing at 37C in a water bath with gentle agitation for 1-2 minutes. Decontaminate the vial by wiping with 70% ethanol before opening in a biological safety cabinet. Transfer the vial contents drop-wise into 14 mL of thaw medium in a sterile 15-mL conical tub. Centrifuge cells at 900 rpm for 4 minutes and resuspend in thaw medium. Transfer contents to the T75 tissue culture flask containing Thaw Medium and place flask in a humidified 37C/5% CO2 incubator. Switch to growth medium at first passage.Propagation Method: Aspirate medium, rinse once in DPBS, add 0.25% Trypsin/EDTA and swirl to coat the cell evenly. Add an equal volume of Growth Medium to inactivate Trypsin after 2-3 minutes incubation at 37C. Centrifuge cells at 900 rpm for 4 minutes and resuspend in growth medium. Cell should be passage or fed at least twice a week.Assay Protocol: Harvest cells from culture in growth medium and resuspend in assay medium. 2.2 Dispense 4000 cells/5 uL/well into 1536-well black/clear bottom plates using a Multidrop dispenser. After the cells were incubated at 37C for 5 hours, 23 nL of compounds dissolved in DMSO were transferred to the assay plate by a PinTool resulting in a 217-fold dilution. Incubate the plates for 16 hours at 37C, 5% CO2. Add 1 uL of 6X LiveBLAzer FRET B/G (CCF4-AM) Substrate Mixture to each well using a BioRAPTR dispenser and incubate the plates at room temperature for 2 hours. Measure fluorescence intensity at 460 and 530 nm emission and 405 nm excitation by an Envision detector. Data is expressed as the ratio of 460nm/530nm emissions. Add 4 uL of Cell-titer Glo to each well using BioRAPTR and incubate the plates at room temperature for 2 hours. Measure fluorescence intensity by a VewLux plate reader.

Sequence of Cellular tumor antigen p53 (Homo sapiens) (P04637 whole entry, looked up, the tested form may be a part): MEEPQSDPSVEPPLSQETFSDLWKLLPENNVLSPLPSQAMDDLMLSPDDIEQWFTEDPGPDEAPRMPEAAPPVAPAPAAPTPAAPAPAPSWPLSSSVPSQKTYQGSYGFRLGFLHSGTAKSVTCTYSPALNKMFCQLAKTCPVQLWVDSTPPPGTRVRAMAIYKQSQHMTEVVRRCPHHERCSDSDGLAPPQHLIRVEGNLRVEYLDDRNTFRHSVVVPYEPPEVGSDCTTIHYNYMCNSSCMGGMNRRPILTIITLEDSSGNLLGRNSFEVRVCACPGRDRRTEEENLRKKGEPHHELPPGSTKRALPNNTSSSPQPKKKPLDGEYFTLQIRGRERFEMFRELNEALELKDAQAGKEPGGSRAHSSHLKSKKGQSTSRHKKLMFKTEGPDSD

| SMILES | outcome | AC50 |
| --- | --- | --- |
| CCCCC(CC)COCCO (stereo not given) | inactive |  |
| CC(C)(O)CCc1ccccc1 | inactive |  |
| CCC(=O)OC(C)(C)C1CC=C(C)CC1 (stereo not given) | inactive |  |
| CCOc1ccc(NC(C)=O)cc1 | inactive |  |
| CC1(C)CC(=O)CC(C)(C)N1 | inactive |  |
| CC(=O)OC/C=C(C)/C=C/C=C(C)/C=C/C1=C(C)CCCC1(C)C | inactive |  |
| O=C(Nc1cccc(Cl)c1)OCC#CCCl |  | 14.1 µM (active) |
| NC(=O)c1cccnc1 | inactive |  |
| CC(=O)CCC=C(C)CCC=C(C)C | inactive |  |
| NC(N)=NC(N)=NCCc1ccccc1 | inactive |  |
| CN(C)CCCNCCCN(C)C | inactive |  |
| CCCCCCCCCCCCS | inactive |  |
| CCCCCCCCCCCCOCCOS(=O)(=O)O | inactive |  |
| C[C@]12CC[C@@H]3c4ccc(O)cc4CC[C@H]3[C@@H]1CC[C@@H]2O | inactive | 31.7 µM (active) and 34.6 µM (active) |
| CC(=O)CCc1ccc(O)cc1 | inactive |  |
| N=C1N=C(N)c2ccccc21 |  | 13.3 µM (active) |
| CC1=CCC(C(C)(C)O)CC1 (stereo not given) | inactive |  |
| CCCCOCCOCCO | inactive |  |
| CCCCCC1CCC(=O)O1 (stereo not given) | inactive |  |

| SMILES | outcome | AC50 |
| --- | --- | --- |
| CC/C=C\CCCCO | inactive |  |
| O=S(=O)(O)CCCN1CCOCC1 | inactive |  |
| C/C=C(\C)C(=O)OC/C=C(\C)CCC=C(C)C | inactive |  |
| C=CCS(=O)(=O)O | inactive |  |
| NCCN1CCNCC1 | inactive |  |
| Cc1cc(O)c2c(c1)C(=O)c1cc(O)cc(O)c1C2=O | inactive | 11.9 µM (active) |
| CCCCN(CCCC)CCCCCCN(CCCC)CCCC | inactive |  |
| CCCCCCCCCCCCCCCCCC(=O)OCCCCCCCCCCCCCC(C)C | inactive |  |
| CC(C)C(=O)OCC=Cc1ccccc1 | inactive |  |
| O=C(O)C1=NN(c2ccc(S(=O)(=O)O)cc2)C(=O)C1 | inactive |  |
| COC(=O)c1cccc(C(=O)OC)c1 | inactive |  |
| CC(C)(O)C(=O)c1ccc(OCCO)cc1 | inactive |  |
| CCCO | inactive |  |
| CCCCCCCCCCCCCC(=O)OCC | inactive |  |
| [O-]/[N+](=N\O)c1ccccc1 | inactive |  |
| c1ccc(OCCOc2ccccc2)cc1 | inactive |  |
| CC1=CCC(=C(C)C)CC1 | inactive |  |
| CCCCCCC(O)CCOC(C)=O (stereo not given) | inactive |  |
| S=c1[nH][nH]c(=S)s1 | inactive |  |
